Source: PubChem (National Center for Advancing Translational Sciences (NCATS))
G9a block – G9a (human) methyltransferase inhibition | G9a H3K9 monomethylation, AlphaScreen, 2 h | Potency, µM (doses to about 102 µM), for the others: at the highest dose activity, negative = inhibition, actives largely listed as inhibitors | AID 504332 | 350,000 compounds, 8.8% hits; note: potency is the fitted concentration of half-maximal effect; nearly all actives have a fitted effect of over 75% in size
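Chemiluminescent proximity detection of H3K9 monomethylation, read after 10 min bead incubation in the dark. Reaction: 20 nM G9a, 500 nM biotin-H3K9 peptide, 20 uM SAM cofactor, 2 h, room temperature, following 15 min enzyme-compound preincubation.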
PLK1 PBD inh – PLK1 (human) polo-box domain binding inhibition; P53350; Plk1 PBD binding of FITC phosphopeptide, fluorescence polarization; Potency, µM, without a hit: max response, negative = inhibition, actives largely listed as inhibitors; AID 720504; 360,000 compounds, 2.8% hits; note: potency is the fitted concentration of half-maximal effect; series mostly up to about 57 µM; nearly all actives have a fitted effect of over 65% in size
VDR inh – inhibitors of human vitamin D receptor; VDR-SRC2-3 peptide fluorescence polarization, 2 h; Potency, µM, without a hit: max response, negative = inhibition, most hits filed as inhibitors; 400,000 compounds, 0.93% hits; note: potency is the fitted concentration of half-maximal effect
Target sequence (P11473 whole entry, looked up): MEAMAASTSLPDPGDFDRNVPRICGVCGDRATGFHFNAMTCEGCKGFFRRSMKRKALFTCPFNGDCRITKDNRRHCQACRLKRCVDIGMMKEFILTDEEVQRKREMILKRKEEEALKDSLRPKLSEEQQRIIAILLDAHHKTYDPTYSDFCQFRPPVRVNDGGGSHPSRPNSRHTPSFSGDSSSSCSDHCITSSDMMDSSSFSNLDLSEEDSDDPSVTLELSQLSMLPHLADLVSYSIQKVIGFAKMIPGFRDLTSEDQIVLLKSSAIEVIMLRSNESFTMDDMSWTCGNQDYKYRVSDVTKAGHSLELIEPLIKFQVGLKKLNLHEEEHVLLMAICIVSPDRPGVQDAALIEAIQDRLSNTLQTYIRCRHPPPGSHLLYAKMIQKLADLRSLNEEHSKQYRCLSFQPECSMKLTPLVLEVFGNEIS
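VDR–SRC2-3 interaction, FP format. Cmpds 23 nl via pintool, brief spin, 2 h ambient incubation.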
CCT chaperon mod – cytosolic chaperonin activity modulation; 360,000 compounds, 0.3% hits; activity change, % (no concentration beside the values), hits read low; purified chaperonin ATPase assay, HTRF ADP detection, 30 min; in the data active = activity change below about -30%
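Nucleotide hydrolysis assay: TRiC at 20–40 nM final (set by batch activity) with 10 uM ATP, 30 min at 37 °C, in presence of 76 uM compound. Detection by competitive ADP HTRF, 30 min ambient.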
Sfp inh – blocks B. subtilis Sfp PPTase activity; 310,000 compounds, 3.5% hits; Biochemical Sfp PPTase activity, qHTS; AID 1490; Potency, µM, inactives show largest response in the series, negative = inhibition, actives largely listed as inhibitors;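 note: the enzyme is Sfp with the accession as filed and its product quenches rhodamine fluorescence; potency is the fitted concentration of half-maximal effect; 0% = enzyme reaction without inhibitor and -100% = no enzyme wells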
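After 15 min at room temperature with compound, 15 nM Sfp received 5 uM rhodamine-CoA plus 12.5 uM BHQ-2-ybbR (50 mM Hepes pH 7.6, 10 mM MgCl2). Rate came from the fluorescence difference over 30 min, ex 525/em 598 nm.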
Mm-Cpn inhibitor – inhibitors of Methanococcus maripaludis chaperonin TRiC (MmCpn); Potency, µM (titrated, usually from 76.9 µM), for inactives: top-dose activity, negative = inhibition, most hits filed as inhibitors; AID 504842; purified Mm-Cpn ATPase, ADP Transcreener TR-FRET; 330,000 compounds, 0.031% hits; note: potency is the fitted concentration of half-maximal effect; nearly all actives have a fitted effect of over 80% in size
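Purified archaeal Mm-CPN (25nM final) preincubated 10 min at 37degC with compound, then 10uM ATP for 30 min at 37degC; ADP measured by HTRF Transcreener TR-FRET; buffer 30 mM TRIS pH 7.4, 100mM KCl, 5mM MgCl2, 1mM DTT.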
Starred values were filed as active, the others as inactive; ? = inconclusive; nt = no result given; [ ] = another dose, or the depositor's remark. The list is not random: actives were taken first. Their share in the collection is about 10%. Unless noted, calls come from the whole dose curve; as a rule, active = well fitted curve in the direction sought with a large enough effect; inconclusive = small, poorly fitted or top-dose-only effect, or another doubt; inactive = no such curve, though single readings can be large; an effect the other way counts as inactive or inconclusive. Unless noted, % is set by controls: 0 for no effect and ±100 for the full control effect.

SMILES	G9a block	PLK1 PBD inh	VDR inh	CCT chaperon mod	Sfp inh	Mm-Cpn inhibitor
C=CCn1c(C)cc(C(=O)COC(=O)/C=C/c2c(C)nn(C3CCS(=O)(=O)C3)c2Cl)c1C (stereo not drawn)	?	-7.6%	-1.3%	-2.6	nt	-0.8%
COc1ccc(N2CCN(CCC3Oc4cc([N+](=O)[O-])ccc4NC3=O)CC2)cc1 (stereo not drawn)	17.8µM*	-8.8%	2.8%	-2.9	8.7%	-2.7%
C(=N\n1cnnc1)/c1cccs1	12.2%[12.7 µM]	0.5%	0.0%	2.9	2.1%	3.0%
CC(C)c1nc(SCC(=O)Nc2nccs2)c2ccccc2n1	-12.1%	-6.1%	4.1%	-0.6	12.4%	-1.5%
CCCn1c(SCC(=O)NC(=O)NCc2ccco2)n[nH]c1=O	?	nt	nt	nt	22.4µM*	-1.2%
COc1ccc(Cn2ccnc2)cc1Br	?	-1.0%	3.1%	0.1	?	nt
CCOC(=O)c1c(NC(=O)c2cc(=O)c3c(C)cc(C)cc3o2)sc(C)c1C	-3.5%[59 µM]	nt	3.2%	nt	nt	nt
Cc1nn(CC(=O)Nc2ccc3c(c2)OCO3)c(C)c1Cl	70.8µM*	4.1%	-8.7%	-22.3	-1.3%	0.9%
O=C1N[C@H](Cc2ccccc2)C(=O)N1Cc1cccc2ccccc12	nt	nt	0.4%	nt	-12.7%	nt
CCc1ccccc1NC(=O)CN(Cc1ccccc1)S(=O)(=O)c1ccc(Br)cc1	-13.0%[59 µM]	nt	-13.5%	nt	nt	nt
COc1ccc(-c2nc(CCNC(=O)c3ccccc3)cs2)cc1OC	4.6%[59 µM]	nt	1.2%	nt	nt	nt
CC(=O)c1sc(NC(=O)c2c(-c3ccccc3)c(-c3ccccc3)nn(C)c2=O)nc1C	-3.9%[59 µM]	nt	12.1%	nt	nt	nt
Fc1ccc(-c2cc(-c3ccccc3)c3c(n2)-c2cc(F)ccc2OC3)cc1	17.5%[59 µM]	nt	-17.5%	nt	nt	nt
O=C(CSc1nnc(C2CC2)n1-c1ccccc1)NCc1ccco1	79.4µM*	-10.2%	16.4%	-0.3	-15.5%	1.8%
Cc1ccc2c(NC(=S)NC(=O)c3ccccc3)cccc2n1	nt	?	-6.2%	-1.4	56.2µM*	-0.6%
Cc1cccc(N2CCN(C(=O)c3cnn(-c4ccccc4)c3C3CCN(C(=O)OC(C)(C)C)CC3)CC2)c1C	-45.3%[59 µM]	nt	4.5%	nt	nt	nt
Fc1ccc2nc(N3CCOCC3)sc2c1	-38.5%	-8.0%	-18.1%	-1.1	3.5%	0.3%
O=C(C[n+]1cc(-c2ccc(Cl)c(Cl)c2)n2c1CCC2)N1c2ccccc2Sc2ccccc21	?	1.4%	-3.5%	-0.2	44.7µM*	0.6%
CC(=O)N1CCN(c2csc3ccc(F)cc3c2=O)CC1	-40.0%[59 µM]	nt	10.0%	nt	nt	nt
O=C(COc1ccccc1)NNC1=NS(=O)(=O)c2ccccc21	44.7µM*	-7.4%	1.2%	-1.3	5.6%	-0.2%
Cc1ccc2sc(-c3ccc(NC(=O)/C=C\C(=O)O)cc3)nc2c1	50.1µM*	?	?	-0.6	-12.4%	2.5%
CN(C(=O)COc1ccccc1)c1nnc(C23CC4CC(CC(C4)C2)C3)s1	14.1µM*	-4.2%	?	-0.2	1.2%	4.0%
O=c1c(-c2ccccc2)nc2cnc(Oc3ccccc3)nc2n1Cc1cccs1	1.3%[12.7 µM]	nt	-3.9%	nt	16.0%	nt
S=c1[nH]nc(-c2cccnc2)n1/N=C/c1ccccc1	3.98µM*	-2.9%	3.6%	-5.0	-13.6%	0.9%
CCN(c1ccc(NC(=O)COC(=O)CCc2cc(OC)c(OC)c(OC)c2)cc1)C(C)C	25.1µM*	-0.6%	7.9%	1.1	16.8%	0.3%
SMILES	G9a block	PLK1 PBD inh	VDR inh	CCT chaperon mod	Sfp inh	Mm-Cpn inhibitor
Cc1cc(Cl)ccc1OCCCC(=O)N1CCCCC1	15.0%[12.7 µM]	-6.8%	0.4%	-3.3	79.4µM*	-0.9%
O=C(CN1C(=O)CCSc2ccc(S(=O)(=O)N3CCCC3)cc21)Nc1cccc(Cl)c1	2.1%[59 µM]	nt	10.9%	nt	nt	nt
COc1ccc(-c2cc(C)nc(SCc3cccc(C(=O)O)c3)n2)cc1	17.9%[59 µM]	-8.5%	1.6%	1.1	1.4%	1.7%
COc1ccc2c(c1)c1c(c(=O)n(Cc3ccccc3)c(=O)n1Cc1ccccc1Cl)n2C	9.8%[59 µM]	nt	0.4%	nt	nt	nt
N#CC1=C(N)SC(N)=C(C#N)C1c1ccc(C(F)(F)F)cc1	2.51µM*	nt	nt	nt	-79.6%	-14.7%
COc1ccc(C(=O)NC2(C(F)(F)F)NC(=O)N(CCCc3ccccc3)C2=O)cc1OC (stereo not drawn)	2.6%	26.7µM*	-8.8%	-1.5	3.8%	-1.8%
